Measured values as given in the supplement of paper PMC11732987, “Enantioselective OTUD7B fragment discovery through chemoproteomics screening and high-throughput optimisation” (Communications Chemistry, 2025).

Assays:
Experiment in all cases: log2 ratio of Biotin-Ahx-Ub-VS probe labelling (fragment/DMSO); higher = less target engagement (more negative = stronger competition), active = hit call of the paper (q ≤ 0.05, log2 ratio ≤ -1)
Conditions in all cases: compound concentration: 200 uM; treatment time: 3 h
USP34 = USP34 (UniProt Q70CQ2)
Outline: (§1)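 Labelled DUBs from HEK293T lysate were NeutrAvidin-enriched, digested with LysC and trypsin, and run by diaPASEF LC-MS/MS. Before that, each 495 µg sample in Tris/CHAPS/IGEPAL buffer with protease inhibitors was treated in triplicate with fragment at 200 µM or vehicle for 3 h, then with Biotin-Ahx-Ub-VS at 0.5 µM final for 1 h. Values are average log2 ratios of fragment over vehicle by unpaired t-test, based on global-median-normalised Spectronaut label-free quantities from proteins with ≥2 unique peptides.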

USP36 = molecular target: T1, USP36 (UniProt Q9P275)
T1 sequence (whole entry): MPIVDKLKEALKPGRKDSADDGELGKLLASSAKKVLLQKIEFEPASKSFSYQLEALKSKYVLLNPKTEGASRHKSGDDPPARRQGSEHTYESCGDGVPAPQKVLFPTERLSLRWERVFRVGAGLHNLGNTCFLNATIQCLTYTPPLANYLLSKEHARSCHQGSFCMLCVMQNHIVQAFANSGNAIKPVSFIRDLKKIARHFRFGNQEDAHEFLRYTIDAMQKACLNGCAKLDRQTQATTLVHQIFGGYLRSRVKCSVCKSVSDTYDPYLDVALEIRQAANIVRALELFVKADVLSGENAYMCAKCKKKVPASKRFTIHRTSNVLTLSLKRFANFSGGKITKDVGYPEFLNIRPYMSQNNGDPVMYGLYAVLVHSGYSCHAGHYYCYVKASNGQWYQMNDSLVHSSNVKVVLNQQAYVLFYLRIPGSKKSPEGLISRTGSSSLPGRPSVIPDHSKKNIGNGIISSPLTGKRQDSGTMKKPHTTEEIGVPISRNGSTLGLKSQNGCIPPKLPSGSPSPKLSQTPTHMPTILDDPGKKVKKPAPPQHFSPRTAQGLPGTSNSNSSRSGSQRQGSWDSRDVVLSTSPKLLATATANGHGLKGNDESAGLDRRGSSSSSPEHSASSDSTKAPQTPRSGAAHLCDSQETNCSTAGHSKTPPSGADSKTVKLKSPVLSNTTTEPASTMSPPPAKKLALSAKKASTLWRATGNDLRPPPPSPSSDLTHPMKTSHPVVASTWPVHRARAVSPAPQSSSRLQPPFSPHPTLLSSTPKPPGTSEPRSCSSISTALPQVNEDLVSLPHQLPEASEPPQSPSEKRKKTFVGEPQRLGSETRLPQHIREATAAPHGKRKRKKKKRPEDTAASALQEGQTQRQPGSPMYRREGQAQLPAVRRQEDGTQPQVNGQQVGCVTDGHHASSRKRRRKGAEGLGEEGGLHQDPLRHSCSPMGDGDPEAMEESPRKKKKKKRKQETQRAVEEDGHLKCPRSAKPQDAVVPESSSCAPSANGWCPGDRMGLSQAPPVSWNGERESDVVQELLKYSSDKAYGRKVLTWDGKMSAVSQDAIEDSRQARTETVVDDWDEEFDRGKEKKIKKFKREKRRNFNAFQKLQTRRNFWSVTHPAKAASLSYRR
Outline: as §1

USP38 = molecular target: T2, USP38 (UniProt Q8NB14)
T2 sequence (whole entry): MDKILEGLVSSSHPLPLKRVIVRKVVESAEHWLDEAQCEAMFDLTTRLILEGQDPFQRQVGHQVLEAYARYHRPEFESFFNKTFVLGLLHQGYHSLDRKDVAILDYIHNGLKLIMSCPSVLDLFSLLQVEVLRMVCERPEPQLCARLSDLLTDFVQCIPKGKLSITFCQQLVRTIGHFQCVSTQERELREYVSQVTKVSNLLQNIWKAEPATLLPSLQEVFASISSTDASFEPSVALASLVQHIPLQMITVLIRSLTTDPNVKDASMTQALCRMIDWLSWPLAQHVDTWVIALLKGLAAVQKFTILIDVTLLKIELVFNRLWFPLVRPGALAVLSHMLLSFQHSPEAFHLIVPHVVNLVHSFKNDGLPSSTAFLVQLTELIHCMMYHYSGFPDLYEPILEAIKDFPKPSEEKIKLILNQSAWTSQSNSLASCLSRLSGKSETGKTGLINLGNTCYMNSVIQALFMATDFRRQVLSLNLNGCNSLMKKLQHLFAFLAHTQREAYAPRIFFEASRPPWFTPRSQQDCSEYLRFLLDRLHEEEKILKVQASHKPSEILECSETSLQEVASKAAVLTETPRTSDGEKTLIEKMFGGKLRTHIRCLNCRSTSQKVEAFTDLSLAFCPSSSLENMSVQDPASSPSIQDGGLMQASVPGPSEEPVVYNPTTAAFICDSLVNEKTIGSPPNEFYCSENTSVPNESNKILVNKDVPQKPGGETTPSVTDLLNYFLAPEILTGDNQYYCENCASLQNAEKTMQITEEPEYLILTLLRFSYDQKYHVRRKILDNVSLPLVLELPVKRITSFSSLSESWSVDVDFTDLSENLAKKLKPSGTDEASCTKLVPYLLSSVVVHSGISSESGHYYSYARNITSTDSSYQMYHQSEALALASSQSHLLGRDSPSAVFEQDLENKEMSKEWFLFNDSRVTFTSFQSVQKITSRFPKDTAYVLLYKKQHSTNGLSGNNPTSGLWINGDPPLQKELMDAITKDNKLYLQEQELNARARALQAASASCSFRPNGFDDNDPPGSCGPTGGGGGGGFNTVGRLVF
Outline: as §1

USP39 = molecular target: T3, USP39 (UniProt Q53GS9)
T3 sequence (whole entry): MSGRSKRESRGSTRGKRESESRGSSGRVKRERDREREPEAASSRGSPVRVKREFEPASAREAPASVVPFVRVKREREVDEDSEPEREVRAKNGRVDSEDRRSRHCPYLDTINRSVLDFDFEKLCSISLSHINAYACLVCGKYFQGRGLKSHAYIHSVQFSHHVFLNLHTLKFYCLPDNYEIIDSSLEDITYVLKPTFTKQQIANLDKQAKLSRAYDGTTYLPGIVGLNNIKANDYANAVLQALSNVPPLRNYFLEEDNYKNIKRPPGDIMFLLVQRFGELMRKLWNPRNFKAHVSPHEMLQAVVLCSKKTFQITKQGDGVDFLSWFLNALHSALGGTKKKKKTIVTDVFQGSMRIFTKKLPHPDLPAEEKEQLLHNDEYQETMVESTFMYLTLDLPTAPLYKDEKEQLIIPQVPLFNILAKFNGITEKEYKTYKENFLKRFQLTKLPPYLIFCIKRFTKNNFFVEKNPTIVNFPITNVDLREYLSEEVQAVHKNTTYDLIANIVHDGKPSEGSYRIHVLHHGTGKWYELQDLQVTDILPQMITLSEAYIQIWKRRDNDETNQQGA
Outline: as §1

USP4 = molecular target: T4, USP4 (UniProt Q13107)
T4 sequence (whole entry): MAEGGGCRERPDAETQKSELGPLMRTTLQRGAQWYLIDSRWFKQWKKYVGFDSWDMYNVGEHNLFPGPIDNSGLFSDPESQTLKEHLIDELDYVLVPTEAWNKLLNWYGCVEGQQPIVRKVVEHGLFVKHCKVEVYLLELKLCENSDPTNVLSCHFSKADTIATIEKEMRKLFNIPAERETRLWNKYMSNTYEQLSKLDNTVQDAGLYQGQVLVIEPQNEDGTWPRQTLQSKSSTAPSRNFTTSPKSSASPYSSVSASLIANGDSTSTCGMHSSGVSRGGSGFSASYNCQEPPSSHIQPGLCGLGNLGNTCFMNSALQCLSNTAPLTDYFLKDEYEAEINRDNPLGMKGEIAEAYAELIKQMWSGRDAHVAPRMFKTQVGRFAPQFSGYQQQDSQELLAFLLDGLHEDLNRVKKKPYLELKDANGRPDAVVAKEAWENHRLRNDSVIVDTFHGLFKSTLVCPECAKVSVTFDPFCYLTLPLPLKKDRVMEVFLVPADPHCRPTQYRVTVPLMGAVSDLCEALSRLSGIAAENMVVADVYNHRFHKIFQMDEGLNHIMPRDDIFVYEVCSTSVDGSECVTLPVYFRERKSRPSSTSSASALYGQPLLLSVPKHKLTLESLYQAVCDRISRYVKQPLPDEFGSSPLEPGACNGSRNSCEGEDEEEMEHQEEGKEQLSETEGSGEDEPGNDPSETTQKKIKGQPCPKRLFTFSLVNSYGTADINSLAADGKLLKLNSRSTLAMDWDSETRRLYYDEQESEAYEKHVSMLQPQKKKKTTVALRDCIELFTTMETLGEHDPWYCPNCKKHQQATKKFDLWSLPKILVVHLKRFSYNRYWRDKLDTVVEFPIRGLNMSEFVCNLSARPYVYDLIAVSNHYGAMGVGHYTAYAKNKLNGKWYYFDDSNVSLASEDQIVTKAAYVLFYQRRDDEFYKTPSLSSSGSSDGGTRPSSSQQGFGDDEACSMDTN
Outline: as §1

Measured: log2 ratio of Biotin-Ahx-Ub-VS probe labelling

Chain of USP34 (Q70CQ2 whole entry, the tested form may be a part): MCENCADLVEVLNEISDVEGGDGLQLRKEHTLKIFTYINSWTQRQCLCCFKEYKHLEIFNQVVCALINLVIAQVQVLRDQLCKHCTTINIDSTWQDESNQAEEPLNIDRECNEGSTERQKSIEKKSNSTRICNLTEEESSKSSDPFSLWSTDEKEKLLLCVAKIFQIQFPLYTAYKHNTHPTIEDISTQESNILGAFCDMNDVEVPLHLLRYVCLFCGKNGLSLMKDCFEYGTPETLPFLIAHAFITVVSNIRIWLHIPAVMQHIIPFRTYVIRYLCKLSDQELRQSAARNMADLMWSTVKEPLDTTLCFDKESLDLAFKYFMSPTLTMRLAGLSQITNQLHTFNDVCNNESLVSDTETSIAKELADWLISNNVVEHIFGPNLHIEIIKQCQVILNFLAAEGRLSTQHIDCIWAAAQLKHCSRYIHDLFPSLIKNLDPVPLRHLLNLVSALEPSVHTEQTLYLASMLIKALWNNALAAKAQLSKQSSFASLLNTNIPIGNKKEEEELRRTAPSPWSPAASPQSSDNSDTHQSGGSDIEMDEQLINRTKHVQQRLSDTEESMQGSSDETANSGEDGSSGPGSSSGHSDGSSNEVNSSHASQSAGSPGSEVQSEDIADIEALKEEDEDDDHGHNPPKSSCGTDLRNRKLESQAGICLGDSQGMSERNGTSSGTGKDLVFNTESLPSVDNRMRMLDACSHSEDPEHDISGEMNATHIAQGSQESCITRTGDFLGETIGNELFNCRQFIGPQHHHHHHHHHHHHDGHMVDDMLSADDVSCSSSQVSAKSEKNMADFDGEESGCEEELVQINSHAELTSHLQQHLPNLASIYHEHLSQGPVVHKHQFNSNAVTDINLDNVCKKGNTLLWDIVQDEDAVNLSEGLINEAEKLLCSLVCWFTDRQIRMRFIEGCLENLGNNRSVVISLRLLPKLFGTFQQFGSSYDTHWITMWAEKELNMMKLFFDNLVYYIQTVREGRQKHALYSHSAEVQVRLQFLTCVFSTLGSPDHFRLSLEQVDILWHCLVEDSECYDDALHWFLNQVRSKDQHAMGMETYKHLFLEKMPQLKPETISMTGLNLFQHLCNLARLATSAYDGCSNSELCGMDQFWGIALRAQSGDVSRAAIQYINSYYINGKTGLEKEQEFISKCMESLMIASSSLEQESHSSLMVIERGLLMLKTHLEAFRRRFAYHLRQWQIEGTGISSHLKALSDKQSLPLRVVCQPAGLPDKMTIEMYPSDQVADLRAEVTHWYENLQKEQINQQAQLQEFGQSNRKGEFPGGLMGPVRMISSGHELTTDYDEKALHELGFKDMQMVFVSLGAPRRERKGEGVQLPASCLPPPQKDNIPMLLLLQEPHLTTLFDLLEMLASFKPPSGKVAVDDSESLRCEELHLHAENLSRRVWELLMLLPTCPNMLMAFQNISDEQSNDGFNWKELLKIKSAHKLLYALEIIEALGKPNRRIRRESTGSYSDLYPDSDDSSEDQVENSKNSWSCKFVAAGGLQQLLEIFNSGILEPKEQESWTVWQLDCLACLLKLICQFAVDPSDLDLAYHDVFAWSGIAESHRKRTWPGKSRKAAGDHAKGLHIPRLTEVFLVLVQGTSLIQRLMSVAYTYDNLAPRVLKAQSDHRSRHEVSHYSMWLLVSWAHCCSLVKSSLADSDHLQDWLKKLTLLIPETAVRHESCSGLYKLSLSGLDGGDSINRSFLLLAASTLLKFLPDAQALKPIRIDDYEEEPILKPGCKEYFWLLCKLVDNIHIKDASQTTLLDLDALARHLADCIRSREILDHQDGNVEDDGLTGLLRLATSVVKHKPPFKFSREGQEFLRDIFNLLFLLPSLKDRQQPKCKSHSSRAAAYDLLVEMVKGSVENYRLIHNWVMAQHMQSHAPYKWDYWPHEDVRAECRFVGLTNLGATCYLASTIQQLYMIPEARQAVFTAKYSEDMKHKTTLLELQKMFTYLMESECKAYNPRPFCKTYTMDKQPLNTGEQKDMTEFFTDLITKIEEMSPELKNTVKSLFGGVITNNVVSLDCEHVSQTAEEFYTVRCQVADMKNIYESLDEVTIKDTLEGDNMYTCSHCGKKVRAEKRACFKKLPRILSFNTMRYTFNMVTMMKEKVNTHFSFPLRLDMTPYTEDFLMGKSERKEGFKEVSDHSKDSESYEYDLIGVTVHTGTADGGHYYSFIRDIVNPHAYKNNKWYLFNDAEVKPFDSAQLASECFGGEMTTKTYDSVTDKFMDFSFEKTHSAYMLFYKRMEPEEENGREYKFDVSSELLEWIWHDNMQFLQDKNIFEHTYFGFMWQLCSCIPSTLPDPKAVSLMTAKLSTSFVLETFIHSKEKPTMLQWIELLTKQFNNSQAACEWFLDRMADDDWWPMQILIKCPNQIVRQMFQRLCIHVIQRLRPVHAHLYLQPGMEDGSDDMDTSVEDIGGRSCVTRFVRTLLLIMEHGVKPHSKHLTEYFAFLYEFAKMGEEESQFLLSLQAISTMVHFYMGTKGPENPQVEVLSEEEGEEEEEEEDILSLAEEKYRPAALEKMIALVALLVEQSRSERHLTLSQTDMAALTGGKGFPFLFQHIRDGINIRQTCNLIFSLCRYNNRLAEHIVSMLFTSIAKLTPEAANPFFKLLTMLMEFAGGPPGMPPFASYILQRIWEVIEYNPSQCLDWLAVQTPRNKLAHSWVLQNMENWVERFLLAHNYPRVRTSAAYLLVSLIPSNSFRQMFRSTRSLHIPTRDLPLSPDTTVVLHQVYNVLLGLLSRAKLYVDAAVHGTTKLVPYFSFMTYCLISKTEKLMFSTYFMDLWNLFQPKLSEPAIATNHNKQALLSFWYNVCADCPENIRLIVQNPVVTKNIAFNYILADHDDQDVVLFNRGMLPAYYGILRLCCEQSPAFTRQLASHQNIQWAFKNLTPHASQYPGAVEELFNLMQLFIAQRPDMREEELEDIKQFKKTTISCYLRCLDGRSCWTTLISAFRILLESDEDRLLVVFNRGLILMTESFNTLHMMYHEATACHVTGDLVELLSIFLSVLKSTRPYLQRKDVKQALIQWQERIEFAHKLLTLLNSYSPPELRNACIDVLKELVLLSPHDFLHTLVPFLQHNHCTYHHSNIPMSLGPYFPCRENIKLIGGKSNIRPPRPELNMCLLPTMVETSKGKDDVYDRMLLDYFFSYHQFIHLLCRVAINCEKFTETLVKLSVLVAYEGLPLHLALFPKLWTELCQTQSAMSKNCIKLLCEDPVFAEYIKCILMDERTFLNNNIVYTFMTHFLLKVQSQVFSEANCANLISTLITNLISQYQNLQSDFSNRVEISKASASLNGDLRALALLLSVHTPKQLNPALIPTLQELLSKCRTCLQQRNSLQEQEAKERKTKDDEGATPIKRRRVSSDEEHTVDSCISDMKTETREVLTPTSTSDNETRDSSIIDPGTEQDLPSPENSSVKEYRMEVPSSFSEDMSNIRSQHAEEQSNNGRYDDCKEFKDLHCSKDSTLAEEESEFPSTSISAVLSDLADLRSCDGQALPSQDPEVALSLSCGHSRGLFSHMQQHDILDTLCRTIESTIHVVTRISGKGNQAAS

Cc1nc(CN2CCN(C(=O)CCl)CC2)cs1
inactive: USP34 0.0453 | USP36 -0.0366 | USP38 -0.217 | USP39 -0.381 | USP4 -0.261
